Experimental data as given in PubChem BioAssay (NCI).
Compounds without any hit were thinned out: in the full panel of roughly 79,000, 15% have a hit. Values without a mark were called inactive. Active and inactive are the calls of the source. Rule as the data show it: active = growth inhibition above about 70%; inactive = the rest.

Experiments:
[1] = NCI Yeast Anticancer Drug Screen. Data for the rad52 strain (AID 147);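 also: 0% = growth of vehicle-treated control cultures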; details: S. cerevisiae rad52 mutant growth inhibition, hits give high values
In short: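 Growth of repair-deficient yeast cells was compared between compound-treated and vehicle-treated cultures to give percent inhibition.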

[2] = NCI Yeast Anticancer Drug Screen. Data for the wt1 strain (AID 149);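 also: 0% = growth of vehicle-treated wt1 cultures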; details: S. cerevisiae wt1 strain (SPY 50644) growth inhibition, hits give high values
In short: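 Using yeast strain wt1, compound-induced growth inhibition was determined against vehicle-treated cultures.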

[3] = NCI Yeast Anticancer Drug Screen. Data for the rad50EPP+ strain (AID 151);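 also: 0% = growth of vehicle-treated control cultures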; details: S. cerevisiae rad50 mutant strain, hits give high values
In short: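 Measured: growth inhibition of rad50EPP+ yeast. Reference: vehicle-treated controls. Screen uses strains with defined genetic alterations in DNA damage repair or cell cycle control.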

[4] = NCI Yeast Anticancer Drug Screen. Data for the mgt1 strain (AID 153); details: S. cerevisiae mgt1 mutant growth inhibition, hits give high values
In short: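 Compounds were applied to mgt1 mutant yeast, and growth was then compared against vehicle-treated control cultures to give percent inhibition.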

[5] = NCI Yeast Anticancer Drug Screen. Data for the rad50 strain (AID 155);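 also: 0% = growth of vehicle-only cultures of the same strain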; details: S. cerevisiae rad50 strain growth inhibition, hits give high values
In short: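 Relative growth inhibition (compound vs vehicle) was measured in yeast with a defined repair-gene alteration.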

[6] = NCI Yeast Anticancer Drug Screen. Data for the mec2-1 strain (AID 157); details: S. cerevisiae mec2-1 strain, hits give high values
In short: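 Compounds were applied to mec2-1 yeast cells. Their growth was then compared with that of vehicle-treated cultures to give growth inhibition.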

[7] = NCI Yeast Anticancer Drug Screen. Data for the rad14 strain (AID 159);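 also: 0% = growth of vehicle-treated control cultures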; details: S. cerevisiae rad14 strain growth inhibition, hits give high values
In short: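 Screen for anticancer potential: a yeast strain altered in DNA damage repair is grown with compound, and reduced growth is quantified against vehicle controls.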

[8] = NCI Yeast Anticancer Drug Screen. Data for the sgs1 mgt1 strain (AID 161);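 also: 0% = growth of cultures given vehicle only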; details: S. cerevisiae sgs1 mgt1 strain, hits give high values
In short: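 Yeast cells carrying a defined DNA-repair defect were exposed to test compounds. Growth inhibition was measured relative to vehicle-treated controls.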

[9] = NCI Yeast Anticancer Drug Screen. Data for the CLN2oe strain (AID 163);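 also: 0% = growth of vehicle-only control cultures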; details: S. cerevisiae CLN2oe strain, hits give high values
In short: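 Cells of an engineered yeast line with disturbed cell-cycle regulation are treated with compound. Inhibition of growth is then calculated relative to the vehicle-treated reference.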

[10] = NCI Yeast Anticancer Drug Screen. Data for the cln2 rad14 strain (AID 165);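 also: 0% = growth equal to vehicle treated cultures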; details: S. cerevisiae cln2 rad14 strain, hits give high values
In short: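 Strain: cln2 rad14 yeast, altered in cell cycle control and DNA damage repair. Read-out: growth inhibition vs vehicle.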

[11] = NCI Yeast Anticancer Drug Screen. Data for the bub3 strain (AID 167); details: S. cerevisiae bub3 mutant strain, hits give high values
In short: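 Screening used yeast with an engineered genetic alteration affecting cell cycle control. Compound-exposed cultures were compared with vehicle cultures, and reduced growth was taken as inhibition.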

[12] = NCI Yeast Anticancer Drug Screen. Data for the wt2 strain (AID 169);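 also: 0% = growth of vehicle-treated yeast cultures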; details: S. cerevisiae wt2 strain growth inhibition, hits give high values
In short: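 Growth of compound-treated yeast is measured and expressed as inhibition relative to vehicle-only controls.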

[13] = NCI Yeast Anticancer Drug Screen. Data for the mlh1 strain (AID 171);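 also: 0% = growth of vehicle-treated control cultures of the same strain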; details: S. cerevisiae mlh1 strain growth inhibition, hits give high values
In short: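 Test agents were incubated with yeast bearing a defined DNA damage repair or cell cycle control alteration; values are growth inhibition normalised to vehicle-treated cultures.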

[14] = NCI Yeast Anticancer Drug Screen. Data for the sgs1 strain (AID 173);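 also: 0% = growth of vehicle-only control cultures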; details: S. cerevisiae sgs1 mutant, hits give high values
In short: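 Strain with an altered DNA repair or cell cycle pathway exposed to compound. Growth then measured. Value = inhibition versus vehicle control.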

[15] = NCI Yeast Anticancer Drug Screen. Data for the mlh1 rad18 strain (AID 175); details: S. cerevisiae mlh1 rad18 strain growth inhibition, hits give high values
In short: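 A repair-deficient yeast strain is exposed to test compound, and growth is scored relative to vehicle-treated controls.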

[16] = NCI Yeast Anticancer Drug Screen. Data for the rad18 strain (AID 177); details: S. cerevisiae rad18 mutant growth inhibition, hits give high values
In short: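 DNA-repair-defective yeast; compound treatment; growth inhibition scored against vehicle.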

[17] = at 5.0 µM (retest, dose inferred, filed as 0.5)
[18] = at 50.0 µM (retest, dose inferred, filed as 5.0)

## COc1cc([C@@H]2c3cc4c(cc3[C@@H](OC3OC5COC(C)OC5C(O)C3O)[C@H]3COC(=O)[C@H]23)OCO4)cc(OC)c1O (stereo partly specified)
[1]; at 1.2 µM
  growth inhibition: 1%
[1]; at 3.7 µM
  growth inhibition: 4%
[1]; at 11.0 µM
  growth inhibition: 20%
[1]; at 33.0 µM
  growth inhibition: 51%
[1]; at 100.0 µM
  growth inhibition: 81% (active)
[2]; at 1.2 µM
  growth inhibition: -1%
[2]; at 3.7 µM
  growth inhibition: -2%
[2]; at 11.0 µM
  growth inhibition: -2%
[2]; at 33.0 µM
  growth inhibition: -1%
[2]; at 100.0 µM
  growth inhibition: -13%
[3]; at 1.2 µM
  growth inhibition: -9%
[3]; at 3.7 µM
  growth inhibition: -3%
[3]; at 11.0 µM
  growth inhibition: 2%
[3]; at 33.0 µM
  growth inhibition: 9%
[3]; at 100.0 µM
  growth inhibition: 23%
[4]; at 1.2 µM
  growth inhibition: -4%
[4]; at 3.7 µM
  growth inhibition: -4%
[4]; at 11.0 µM
  growth inhibition: -2%
[4]; at 33.0 µM
  growth inhibition: 0%
[4]; at 100.0 µM
  growth inhibition: 0%
[5]; at 1.2 µM
  growth inhibition: 0%
[5]; at 3.7 µM
  growth inhibition: 4%
[5]; at 11.0 µM
  growth inhibition: 20%
[5]; at 33.0 µM
  growth inhibition: 61%
[5]; at 50.0 µM
  growth inhibition: 11.6%
[5]; at 100.0 µM
  growth inhibition: 89% (active)
[6]; at 1.2 µM
  growth inhibition: -3%
[6]; at 3.7 µM
  growth inhibition: 0%
[6]; at 11.0 µM
  growth inhibition: 4%
[6]; at 33.0 µM
  growth inhibition: 2%
[6]; at 50.0 µM
  growth inhibition: 11.6%
[6]; at 100.0 µM
  growth inhibition: 4%
[7]; at 1.2 µM
  growth inhibition: -2%
[7]; at 3.7 µM
  growth inhibition: -2%
[7]; at 11.0 µM
  growth inhibition: 3%
[7]; at 33.0 µM
  growth inhibition: 2%
[7]; at 100.0 µM
  growth inhibition: 12%
[8]; at 50.0 µM
  growth inhibition: 13.8%
[9]; at 1.2 µM
  growth inhibition: -2%
[9]; at 3.7 µM
  growth inhibition: -6%
[9]; at 11.0 µM
  growth inhibition: -4%
[9]; at 33.0 µM
  growth inhibition: -4%
[9]; at 100.0 µM
  growth inhibition: -6%
[10]; at 50.0 µM
  growth inhibition: 11.3%
[11]; at 1.2 µM
  growth inhibition: -7%
[11]; at 3.7 µM
  growth inhibition: -8%
[11]; at 11.0 µM
  growth inhibition: 0%
[11]; at 33.0 µM
  growth inhibition: -12%
[11]; at 50.0 µM
  growth inhibition: 4.5%
[11]; at 100.0 µM
  growth inhibition: -5%
[12]; at 1.2 µM
  growth inhibition: -3%
[12]; at 3.7 µM
  growth inhibition: -2%
[12]; at 11.0 µM
  growth inhibition: -4%
[12]; at 33.0 µM
  growth inhibition: -3%
[12]; at 100.0 µM
  growth inhibition: 3%
[13]; at 1.2 µM
  growth inhibition: -4%
[13]; at 3.7 µM
  growth inhibition: -3%
[13]; at 11.0 µM
  growth inhibition: -1%
[13]; at 33.0 µM
  growth inhibition: 0%
[13]; at 100.0 µM
  growth inhibition: 7%
[14]; at 1.2 µM
  growth inhibition: -3%
[14]; at 3.7 µM
  growth inhibition: -3%
[14]; at 11.0 µM
  growth inhibition: 1%
[14]; at 33.0 µM
  growth inhibition: 5%
[14]; at 100.0 µM
  growth inhibition: 16%
[15]; at 50.0 µM
  growth inhibition: 64.8%
[16]; at 1.2 µM
  growth inhibition: -4%
[16]; at 3.7 µM
  growth inhibition: -2%
[16]; at 11.0 µM
  growth inhibition: -2%
[16]; at 33.0 µM
  growth inhibition: 6%
[16]; at 100.0 µM
  growth inhibition: 18%

## Cc1ccc(CNc2ccc(Br)cc2)cc1
[1]; at 1.2 µM
  growth inhibition: 5%
[1]; at 3.7 µM
  growth inhibition: 7%
[1]; at 11.0 µM
  growth inhibition: 18%
[1]; at 33.0 µM
  growth inhibition: 66%
[1]; at 100.0 µM
  growth inhibition: 88% (active)
[2]; at 1.2 µM
  growth inhibition: -29%
[2]; at 3.7 µM
  growth inhibition: -28%
[2]; at 11.0 µM
  growth inhibition: -27%
[2]; at 33.0 µM
  growth inhibition: 24%
[2]; at 100.0 µM
  growth inhibition: 82% (active)
[3]; at 1.2 µM
  growth inhibition: -10%
[3]; at 3.7 µM
  growth inhibition: -11%
[3]; at 11.0 µM
  growth inhibition: -4%
[3]; at 33.0 µM
  growth inhibition: 14%
[3]; at 100.0 µM
  growth inhibition: 64%
[4]; at 1.2 µM
  growth inhibition: 16%
[4]; at 3.7 µM
  growth inhibition: 12%
[4]; at 11.0 µM
  growth inhibition: 27%
[4]; at 33.0 µM
  growth inhibition: 69%
[4]; at 100.0 µM
  growth inhibition: 92% (active)
[5]; at 1.2 µM
  growth inhibition: 17%
[5]; at 3.7 µM
  growth inhibition: 6%
[5]; [17]
  growth inhibition: 61%
[5]; at 11.0 µM
  growth inhibition: 16%
[5]; at 33.0 µM
  growth inhibition: 67%
[5]; [18]
  growth inhibition: 89% (active)
[5]; at 50.0 µM
  growth inhibition: 62.8%
[5]; at 100.0 µM
  growth inhibition: 82% (active)
[6]; at 1.2 µM
  growth inhibition: 1%
[6]; at 3.7 µM
  growth inhibition: 2%
[6]; [17]
  growth inhibition: 63%
[6]; at 11.0 µM
  growth inhibition: 17%
[6]; at 33.0 µM
  growth inhibition: 66%
[6]; [18]
  growth inhibition: 90% (active)
[6]; at 50.0 µM
  growth inhibition: 76.7% (active)
[6]; at 100.0 µM
  growth inhibition: 93% (active)
[7]; at 1.2 µM
  growth inhibition: -17%
[7]; at 3.7 µM
  growth inhibition: -18%
[7]; at 11.0 µM
  growth inhibition: -2%
[7]; at 33.0 µM
  growth inhibition: 71% (active)
[7]; at 100.0 µM
  growth inhibition: 92% (active)
[8]; [17]
  growth inhibition: -19%
[8]; [18]
  growth inhibition: 94% (active)
[9]; at 1.2 µM
  growth inhibition: -9%
[9]; at 3.7 µM
  growth inhibition: 11%
[9]; at 11.0 µM
  growth inhibition: 6%
[9]; at 33.0 µM
  growth inhibition: 34%
[9]; at 100.0 µM
  growth inhibition: 81% (active)
[10]; [17]
  growth inhibition: 61%
[10]; [18]
  growth inhibition: 97% (active)
[11]; at 1.2 µM
  growth inhibition: -7%
[11]; at 3.7 µM
  growth inhibition: 11%
[11]; [17]
  growth inhibition: 32%
[11]; at 11.0 µM
  growth inhibition: 26%
[11]; at 33.0 µM
  growth inhibition: 63%
[11]; [18]
  growth inhibition: 94% (active)
[11]; at 100.0 µM
  growth inhibition: 91% (active)
[12]; at 1.2 µM
  growth inhibition: -31%
[12]; at 3.7 µM
  growth inhibition: -30%
[12]; at 11.0 µM
  growth inhibition: -13%
[12]; at 33.0 µM
  growth inhibition: 35%
[12]; at 100.0 µM
  growth inhibition: 87% (active)
[13]; at 1.2 µM
  growth inhibition: -32%
[13]; at 3.7 µM
  growth inhibition: -31%
[13]; at 11.0 µM
  growth inhibition: -21%
[13]; at 33.0 µM
  growth inhibition: 40%
[13]; at 100.0 µM
  growth inhibition: 85% (active)
[14]; at 1.2 µM
  growth inhibition: -17%
[14]; at 3.7 µM
  growth inhibition: -17%
[14]; at 11.0 µM
  growth inhibition: -15%
[14]; at 33.0 µM
  growth inhibition: 34%
[14]; at 100.0 µM
  growth inhibition: 72% (active)
[15]; [17]
  growth inhibition: 28%
[15]; [18]
  growth inhibition: 77% (active)
[15]; at 50.0 µM
  growth inhibition: 60.2%
